Here are results for 8 molecules from PubChem BioAssay.

Structures are written as SMILES. Activity calls are given as the source filed them.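 Rule for the calls, unless noted: active = compounds killing one labelled cell type while sparing the other, by normalised counts and ratio limits, not self-fluorescent; inactive = the rest.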

Assay [1] in a line: EMT-state selective cytotoxicity in co-culture – imaging, PC-3E GFP, TEM4-18 mCherry, primary screen (AID 1345086).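 For all read-outs here: cells exposed to compound for 72 h before imaging.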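 For red/green cell ratio (normalised): normalised mesenchymal count divided by normalised epithelial count so high means epithelial killing.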 The settings on record: PC-3E GFP / TEM4-18 mCherry co-culture, imaging cell counts, at 1 µM; for red/green cell ratio (normalised): actives lie on both sides, counts scaled to control wells, 1 = unselective.
In assay [2] the target is Mitogen-activated protein kinase 7 (Homo sapiens) (UniProt Q13164). Description: Gal4-ERK5 driven luciferase induction – cell-based, HTS, primary screen (AID 1508626;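 active = luciferase signal above three times the same-plate solvent-only control wells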;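 note: luciferase driven by Gal4-ERK5 fusion binding five Gal4 sites before minimal TATA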). As to conditions: HeLa Gal4-ERK5 transactivation, 18 h, at 5 µM, stronger effect = higher value.
Chain of Mitogen-activated protein kinase 7 (Homo sapiens) (Q13164 whole entry, looked up, the tested form may be a part): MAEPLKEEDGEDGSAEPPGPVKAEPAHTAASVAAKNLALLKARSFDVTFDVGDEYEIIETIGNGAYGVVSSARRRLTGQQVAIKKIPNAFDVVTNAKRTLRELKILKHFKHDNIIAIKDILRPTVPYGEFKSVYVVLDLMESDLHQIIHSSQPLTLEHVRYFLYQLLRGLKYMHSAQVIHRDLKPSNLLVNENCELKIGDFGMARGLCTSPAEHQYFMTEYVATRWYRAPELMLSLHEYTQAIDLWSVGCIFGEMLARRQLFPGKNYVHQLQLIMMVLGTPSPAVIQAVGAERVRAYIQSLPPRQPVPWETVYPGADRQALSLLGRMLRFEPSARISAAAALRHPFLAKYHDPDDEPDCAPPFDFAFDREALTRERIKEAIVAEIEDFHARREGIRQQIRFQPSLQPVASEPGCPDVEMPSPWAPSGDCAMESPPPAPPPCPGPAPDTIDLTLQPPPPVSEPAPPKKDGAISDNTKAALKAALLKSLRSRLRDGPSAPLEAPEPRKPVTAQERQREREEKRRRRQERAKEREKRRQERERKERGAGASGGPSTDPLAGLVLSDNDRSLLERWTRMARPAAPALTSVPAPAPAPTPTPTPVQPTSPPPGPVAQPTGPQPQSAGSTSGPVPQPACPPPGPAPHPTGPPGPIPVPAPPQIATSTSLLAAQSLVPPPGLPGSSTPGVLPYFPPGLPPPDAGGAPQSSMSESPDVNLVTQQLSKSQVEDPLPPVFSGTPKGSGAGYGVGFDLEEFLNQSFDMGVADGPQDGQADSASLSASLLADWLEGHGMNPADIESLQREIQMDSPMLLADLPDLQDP
Setting [3] is: measured here: epithelial PC-3E GFP cell survival.
Setting [4] is: measured here: mesenchymal TEM4-18 mCherry cell survival.

Turning to `C=CCCCCCCCCCCCc1ccco1`, the red/green cell ratio (normalised) in assay [1] was 1.12 (inactive). The results for the normalised cell number in assay [1] (setting [3]) and in assay [1] (setting [4]) were 0.9 and 1.01, respectively. In addition, the luciferase signal in assay [2] was 112 AU (inactive).

In the case of `COc1ccc2c(c1)OCC(Cc1ccc(O)c(OC)c1)C2=O` (configuration not stated), in assay [1], the red/green cell ratio (normalised) was 0.93 (inactive). Moreover, the normalised cell number in assay [1] (setting [3]) amounted to 1.04; in assay [1] (setting [4]), 0.96. The luciferase signal in assay [2] is 84 AU (inactive).

Take `COc1ccc(/C=C/C(=O)c2cc(O)ccc2O)cc1`: the red/green cell ratio (normalised) in assay [1] is 0.92 (inactive). In addition, the normalised cell number stood at 1.12 in assay [1] (setting [3]) and 1.03 in assay [1] (setting [4]). Moreover, the luciferase signal in assay [2] is 80 AU (inactive).

For `CC(=O)O[C@@H]1CC2C(C)(C)[C@H](O)C=C[C@]2(C)C2CC[C@@]3(C)[C@H](c4ccoc4)OC(=O)C4OC43[C@@]21C` (some centres not stated), the red/green cell ratio (normalised) in assay [1] is 1.02 (inactive). The normalised cell number was 1.17 in assay [1] (setting [3]) and 1.19 in assay [1] (setting [4]). Moreover, in assay [2], the luciferase signal was 56 AU (inactive).

On to `COc1ccc(/C=C/C(=O)c2ccc(O)cc2O)cc1`, for which the red/green cell ratio (normalised) in assay [1] was 1.07 (inactive). The figures for the normalised cell number in assay [1] (setting [3]) and in assay [1] (setting [4]) were 0.93 and 0.99, respectively. The luciferase signal in assay [2] was 100 AU (inactive).

Regarding `CC(=O)Oc1cc(C)c2c(c1C(OC(C)=O)OC(C)=O)Oc1c(c(C)c(OC(C)=O)c3c1C(OC(C)=O)OC3=O)OC2=O` (configuration not stated), the red/green cell ratio (normalised) in assay [1] is 0.89 (inactive). Further, the normalised cell number in assay [1] (setting [3]) came to 1.03; in assay [1] (setting [4]) it was 0.92. For the same molecule, the luciferase signal in assay [2] was 124 AU (inactive).

For `CC(=O)OCC(=O)[C@@]1(O)CCC2C3CCC4=CC(=O)C=C[C@]4(C)[C@@]3(F)[C@@H](O)C[C@@]21C` (some centres not stated), the red/green cell ratio (normalised) in assay [1] is 0.75 (inactive). The values for the normalised cell number in assay [1] (setting [3]) and in assay [1] (setting [4]) were 1.27 and 0.95, respectively. In assay [2], the luciferase signal was 76 AU (inactive).

`O=c1cc(-c2ccc(O)cc2)oc2cc(O)ccc12`: the red/green cell ratio (normalised) in assay [1] was 0.77 (inactive). The normalised cell number worked out at 1.28 in assay [1] (setting [3]) and 0.98 in assay [1] (setting [4]). Besides, in assay [2], the luciferase signal is 180 AU (active).
